± gives the standard deviation.
system: OVCAR-3-derived ovarian cancer stem-like cells (spheroids); test: cell growth relative to untreated control; higher = more growth (less inhibition); conditions: 2.29 µM; 96 h
In short: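 OVCAR-3 spheroid-derived stem-like cells were trypsin-dissociated, seeded at 50,000 cells/mL in stem cell medium in ultra-low attachment 96-well plates and preincubated 24 h. Compounds were then added at 2.29 uM for 96 h at 37°C, 5% CO2, in 4 replicate wells. Viability was read as TOX8 resazurin fluorescence (ex 560/em 590 nm) after 4 h. Percent growth was calculated relative to untreated wells after blank subtraction and Grubbs outlier removal.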

Structure (SMILES)	cell growth [%]
O=[n+]1c2c(n([O-])c3ccccc31)-c1cccc3cccc-2c13	92 ± 21
CC(=O)SC(SC(C)=O)SC(C)=O	97.1 ± 26
O=C1c2ccccc2C(=O)c2nc(-c3ccccc3)c(-c3ccccc3)nc21	137 ± 51
CC(C)(C)OC(=O)NC(Cc1ccccc1)C(=O)OCN1C(=O)C2C3C=CC(C2C1=O)C1C2C(=O)N(COC(=O)C(Cc4ccccc4)NC(=O)OC(C)(C)C)C(=O)C2C31 (stereo not given)	109 ± 26
NC(=S)NN=Cc1ncccc1O	95.3 ± 16
Nc1ncnc2c1ncn2[C@@H]1O[C@H](CO)C[C@H]1O	89.8 ± 18
COCCOC1=C(Cl)C(=O)c2c(O)ccc(O)c2C1=O	114 ± 18
CC(=O)/C(C)=N/NC(=O)c1ccccc1O	98.3 ± 20
C[C@H](CSC(=O)c1ccccc1)C(=O)N1c2ccccc2C[C@H]1C(=O)O	90.9 ± 9.5
Clc1ccc(C(c2ccccc2Cl)C(Cl)Cl)cc1 (stereo not given)	128 ± 48
CCCCC(/C=N/N=C(N)N)CC.Cc1cc(O)c(C(C)C)cc1S(=O)(=O)O	91.8 ± 17
CON(C)C(=O)C1CCCO1 (stereo not given)	79.4 ± 11
CN1c2c(nc(N)[nH]c2=O)NCC1CCNc1ccc(C(=O)NC(CCC(=O)O)C(=O)O)cc1 (stereo not given)	101 ± 20
C=C(NC(=O)C(=C)NC(=O)c1csc(C2=N[C@@H]3c4csc(n4)C4NC(=O)c5csc(n5)C([C@](C)(O)[C@@H](C)O)NC(=O)[C@H]5CSC(=N5)/C(=C/C)NC(=O)C(C(C)O)NC(=O)c5csc(n5)C3(CC2)NC(=O)[C@H](C)NC(=O)C(=C)NC(=O)C(=C)NC(=O)C(C(C)C)N[C@@H]2C=Cc3c([C@@H](C)O)cc(nc3[C@H]2O)C(=O)OC4C)n1)C(N)=O (stereo not given in full)	56.7 ± 21
Cc1ccc(C)c(NC(=O)C(=O)C(C(=O)c2ccc3ccccc3c2)C2OC(=O)c3ccccc32)c1 (stereo not given)	121 ± 78
Cc1nc(-n2nc(-c3ccccc3)cc2-c2ccccc2)sc1C(=O)/C=C/c1ccc(Cl)c(Cl)c1	109 ± 25
[N-]=[N+]=NC1=NNC2(C(=O)N1)c1ccccc1-c1ccccc12	99.3 ± 38
CCCCCCCCCCCCCCCCCCOP(=O)([O-])OCC[N+](C)(C)C	51.1 ± 16
CC1=CC(=O)c2cccc(NC3=NCCO3)c21	92.8 ± 25
CNC(=S)N/N=C/c1ccc([N+](=O)[O-])s1	87.9 ± 21

Structure (SMILES)	cell growth [%]
COc1ccc(N=C2C(=Nc3ccc(OC)cc3)N(c3ccc(N(C)C)cc3)C(=S)N2c2ccc(OC)cc2)cc1	72.3 ± 12
NC(=S)N/N=C/c1ccc(OC(=O)COc2ccccc2Cl)cn1	90.5 ± 27
[O-][S+]1c2ccccc2N=C(c2cccc3ccccc23)CC1c1cccc2ccccc12 (stereo not given)	84.1 ± 16
O=C1NC(c2cccc3ccccc23)Nc2ccccc21 (stereo not given)	34.9 ± 6.6
N=N/C(=C\c1c(O)[nH]c2ccccc12)c1ccccc1	64.5 ± 16
CC(C)c1ccc2nc3ccc(C(=O)NCCN(C)C)cn3c(=O)c2c1	79.4 ± 21
CN1CCN(CCSC2Cc3cc(Cl)ccc3Sc3ccccc32)CC1 (stereo not given)	151 ± 26
Cn1c(=O)c2nc3sc4c(n3c2n(C)c1=O)C(=O)c1ccccc1C4=O	115 ± 20
Cc1ccc2[nH]c(O)c(N=Nc3ccccc3[N+](=O)[O-])c2c1	108 ± 15
NC1=NCN([C@@H]2O[C@H](CO)[C@@H](O)[C@H]2O)C(=O)N1	85.8 ± 11
COC(=O)NC1C(C)OC(OC2C/C=C(/C)C3C=CC4C(OC5CC(OC6CCC(OC7CC(O)C(OC8CCC(O)C(C)O8)C(C)O7)C(C)O6)C(OC(C)=O)C(C)O5)C(C)CC(C)C4C3(C)/C(O)=C3/C(=O)OC4(CC(C=O)=CC(O)C4/C=C\2C)C3=O)CC1(C)[N+](=O)[O-] (stereo not given)	61.9 ± 10
c1ccc2c(c1)nnn1c3cnccc3nc21	58.8 ± 9.3
CO[C@@H]1[C@@H](OC(=O)c2ccc(C)[nH]2)[C@@H](O)[C@H](Oc2ccc3c(O)c(NC(=O)c4c[nH]c(C(=O)Nc5c(O)c6ccc(O[C@@H]7OC(C)(C)[C@H](OC)[C@@H](OC(=O)c8ccc(C)[nH]8)[C@H]7O)c(C)c6oc5=O)c4C)c(=O)oc3c2C)OC1(C)C	100 ± 22
CC[C@H](C)C(=O)O[C@H]1CCC=C2C=C[C@H](C)[C@H](CC[C@@H]3C[C@@H](O)CC(=O)O3)[C@H]21	135 ± 25
COc1ccc(/C=C/c2cc(O)cc(O[C@@H]3O[C@H](CO)[C@@H](O)[C@H](O)[C@H]3O)c2)cc1O	106 ± 26
C=C1C(=O)OC2/C=C(/CO)[C@@H](OC(C)=O)C[C@H](O)/C(C)=C\[C@@H](OC(=O)[C@@H](C)CC)[C@@H]12 (stereo not given in full)	100 ± 50
COc1ccc(C2C(C)C(=O)C(C)C(c3ccc(OC)cc3)N2N=O)cc1 (stereo not given)	110 ± 23
O=C(Nc1ccccc1-c1nn(C(=S)Nc2ccccc2)c(=S)n(C(=S)Nc2ccccc2)c1=O)C(F)(F)F	84.8 ± 15
COc1ccc2cccc(C(=N)c3ccc(C)c4c3CCC4)c2c1	95.3 ± 25
O=C1C(CN2CCCCC2)CCCC1CN1CCCCC1 (stereo not given)	62.5 ± 28

— the supplement of paper PMC3484114
